Source: PubChem (several laboratories)
Mdm2 MdmX PPI = human Mdm2/MdmX binding inhibition; actives 3% (n = 330,000); AID 485346; inhibition, % at 8 µM; SaOS-2 split-luciferase Mdm2/MdmX complementation, luminescence; O15151+Q00987;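 active = inhibition of at least 50% at 8 µM in the primary screen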
Target sequence (O15151 whole entry, looked up): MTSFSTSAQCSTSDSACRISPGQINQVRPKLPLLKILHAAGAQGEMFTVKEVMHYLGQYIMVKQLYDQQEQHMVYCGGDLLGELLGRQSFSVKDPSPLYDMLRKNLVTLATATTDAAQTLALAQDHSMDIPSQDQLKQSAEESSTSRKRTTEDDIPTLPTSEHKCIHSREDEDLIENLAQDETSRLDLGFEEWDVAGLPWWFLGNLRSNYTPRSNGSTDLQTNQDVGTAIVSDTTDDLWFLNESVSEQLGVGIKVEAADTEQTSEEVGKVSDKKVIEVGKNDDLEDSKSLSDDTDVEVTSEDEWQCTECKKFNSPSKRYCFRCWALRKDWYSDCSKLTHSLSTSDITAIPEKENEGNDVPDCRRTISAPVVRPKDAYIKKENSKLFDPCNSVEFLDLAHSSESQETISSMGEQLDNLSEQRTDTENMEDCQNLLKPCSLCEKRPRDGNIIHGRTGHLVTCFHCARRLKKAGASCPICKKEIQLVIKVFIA
Target sequence (Q00987 whole entry, looked up): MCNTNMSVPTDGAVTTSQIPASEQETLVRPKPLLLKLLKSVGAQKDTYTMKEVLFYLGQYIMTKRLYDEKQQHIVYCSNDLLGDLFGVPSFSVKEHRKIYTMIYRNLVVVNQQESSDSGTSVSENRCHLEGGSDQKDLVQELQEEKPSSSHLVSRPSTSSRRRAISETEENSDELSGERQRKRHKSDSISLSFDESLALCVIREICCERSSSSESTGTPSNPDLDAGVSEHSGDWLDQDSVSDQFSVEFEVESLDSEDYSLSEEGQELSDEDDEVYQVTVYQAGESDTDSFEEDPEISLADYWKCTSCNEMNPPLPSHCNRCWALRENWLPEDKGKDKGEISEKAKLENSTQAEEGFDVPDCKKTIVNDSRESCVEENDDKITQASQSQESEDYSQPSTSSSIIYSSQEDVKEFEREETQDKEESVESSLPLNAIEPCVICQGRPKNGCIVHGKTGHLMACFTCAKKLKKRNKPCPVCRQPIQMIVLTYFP
GRIN3A LBD mod = NR3A (human) ligand-binding domain modulation; NR3A LBD differential scanning fluorimetry, Tm shift; 0% = protein alone, 100% = glycine-bound protein; Tm shift relative to glycine control, % at 25 µM; actives 2.5% (n = 340,000); AID 1259313;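 active = melting temperature shift of at least 10% of the positive control shift, at one fixed dose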
Beta cell apopt = beta cell apoptosis inhibition. INS-1E cytokine-induced death, ATP luminescence, 48 h; percent of positive-control rescue, neutral wells zero. protection from apoptosis, % (no concentration beside the values). actives 0.8% (n = 300,000). AID 435005;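 active = Every replicate reaches about 75%, or at least half do and their mean reaches it too, limit read from the data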;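 note: 0% = cytokine-treated negative control wells and 100% = positive control rescue; higher means more ATP so stronger rescue from cytokine killing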
CSC inhib = blocks cancer stem cells; cancer stem cell-like cells viability, luminescence; inhibition, % at 7.5 µM; actives 1.1% (n = 300,000); AID 2717; in the data active = inhibition above about 75%; tested in HMLE shEcad cells
MPTP inh = permeability transition pore inhibition; isolated mouse mitochondria, Ca2+ swelling absorbance, 30 min; inhibition, % at 10 µM; actives 1.4% (n = 360,000); AID 602449;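 active = inhibition of 50% or more, scaled per plate between neutral and stimulator controls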;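 note: 0% = DMSO wells given calcium and 100% = 1 mM EGTA wells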
SKKanGAS inh = SKKanGAS growth inhibition; inhibition, % at 7.5 µM; S. pyogenes SKKanGAS, kanamycin growth, BacTiter-Glo, 6 h; actives 1.3% (n = 300,000);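 active = mean replicate score, as percent of positive control median, at least 50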;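 note: strain carries kanamycin resistance gene driven by streptokinase promoter and grows in 40 µg/ml kanamycin; loss of luminescence reflects streptokinase promoter inhibition or plain growth inhibition; 0% = median of DMSO wells and 100% = positive control at its reference dose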
Rh123 counter = mitochondrial membrane potential, counter-screen | shares compounds with MPTP inh | isolated mitochondria, Rhodamine 123 fluorescence | inhibition, % at 10 µM | actives 78% (n = 5,000); in the data active = inhibition above about 22%;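 note: 0% = DMSO vehicle and 100% = positive control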
MPTP abs DR = MPTP inhibition, dose response swelling confirmation; isolated mitochondria swelling, absorbance; shares compounds with MPTP inh; IC50, µM; actives 58% (n = 780); in the data active = IC50 below about 20 µM
MPTP counter DR = counter-screen for mitochondrial permeability transition pore inhibitors, dose response; shares compounds with MPTP inh; isolated mitochondria counterscreen, fluorescence read-out; IC50, µM; actives 49% (n = 780); AID 651564; in the data active = IC50 below about 80 µM
Numbers without * were called inactive; i = inactive; ? = inconclusive; . = no result shown. Hits are enriched below; roughly 6.9% of the tested compounds scored in any of these assays.

SMILES	Mdm2 MdmX PPI	GRIN3A LBD mod	Beta cell apopt	CSC inhib	MPTP inh	SKKanGAS inh	Rh123 counter	others
CCc1cccc(C)c1NC(=O)CCCSc1nc2ccccc2s1	6.8	-1.4	-4.8	0.8	4.7	4.4	.
COc1cc(N(C)C)ccc1C=c1c2ccccc2n2c1cc(-c1ccccc1)[n+]2C	.	-25.1	.	.	56.1*	.	76.7*
Cc1cc(-n2c(C)cc(C(=O)CSc3ncnc4ccccc34)c2C)no1	30.7	-0.9	25.0	7.7	97.3*	17.1	88.2*
OC1(c2ccc3ccccc3c2)CCN(Cc2ccccc2)C1 (centres undefined)	8.0	1.4	-0.2	-19.2	55.0*	-5.5	-3.3	MPTP abs DR=i;MPTP counter DR=>80
Nc1nc(NC(=O)c2ccc(Cl)cc2)nn1-c1ccccc1	-5.4	-1.0	0.1	12.5	80.7*	-6.1	34.6*
CC(=O)c1cccc(Nc2nc(-c3cccnc3)cs2)c1	-75.8	1.6	.	.	0.2	-9.0	.
CN1C(=O)C(CCC(=O)O)NC1=S (centres undefined)	-16.1	1.5	-6.0	-0.5	0.0	-3.1	.
CC[C@@H](NCCCn1cnc2c(SC)ncnc21)c1ccccc1	.	.	.	.	-1.4	.	.
O=c1c2c(C(F)(F)F)cc(C(F)(F)F)nc2[nH]n1-c1ccccc1	18.4	0.4	-3.1	10.3	90.0*	15.3	67.8*
Cc1oc(-c2ccc(Cl)cc2)nc1CN1CCC(C(=O)NCCCN2CCOCC2)CC1	21.9	-5.2	-9.7	7.5	-2.6	3.7	.
Cc1cccc(NS(=O)(=O)c2ccc(C3CCCCC3)cc2)c1	33.5	0.0	64.0	?	90.2*	108.5*	92.8*
Cc1cccc(CC(C)NC(=O)c2oc3c(F)cccc3c2C)n1 (centres undefined)	3.5	3.6	-0.1	6.3	1.3	-1.5	.
O=C(NCCSCc1ccco1)Nc1cccc(Cl)c1	-2.9	-1.0	-1.0	22.4	79.4*	-7.5	79.1*
O=C(Nc1ccc(Cl)cc1)N1CCC(c2nc(-c3ccc(F)cc3)no2)CC1	0.4	7.9	12.2	-1.4	90.3*	12.0	75.6*
O=C(OCC(=O)C12CC3CC(CC(C3)C1)C2)c1cccnc1Cl	-0.7	-5.0	1.0	-11.7	-0.8	3.7	.
CC(C)n1cnc2c(N(C)c3cccc(Cl)c3)nc(N(CCO)CCO)nc21	18.9	-3.5	-5.7	6.7	-1.6	-3.5	.
C#CCOCCOCCOCCNc1nc(N2CCN(C(=O)[C@H]([C@@H](C)CC)n3cc([C@@H](N)CO)nn3)CC2)nc(N2CCN(C(=O)[C@H](CCCCN)n3cc([C@@H](N)C(C)CC)nn3)CC2)n1 (some centres undefined)	-14.7	0.9	-3.2	-6.3	-1.7	4.2	.
O=C(Nc1cccc(C(F)(F)F)c1)C12CC3CC(CC(C3)C1)C2	-18.0	-33.4	0.6	27.7	63.6*	17.8	42.5*
CS(=O)(=O)N(CC(=O)NC1CC1)C1CCCCC1	4.6	-15.8	1.5	4.4	1.3	-10.3	.
O=C(NCCCn1ccnc1)/C(=C\c1ccccc1Cl)NC(=O)c1ccccc1	22.4	0.5	2.3	0.6	-0.3	23.6	.
Cc1ccc(-c2noc(CCC(=O)NCCCN3CCN(c4cccc(Cl)c4)CC3)n2)cc1	42.2	-18.6	-0.9	-6.2	94.1*	4.5	14.4
CCOC(=O)c1c(N2C(=O)Nc3cc(Cl)c(Cl)cc3N2O)sc2c1CCCCC2	23.2	-2.7	-0.9	-5.9	91.1*	.	70.2*
C#CCOCCOCCOCCNc1nc(N2CCN(C(=O)[C@H]([C@@H](C)CC)n3cc([C@@H](N)CC(C)C)nn3)CC2)nc(N2CCN(C(=O)[C@H](CCCCN)n3cc([C@@H](N)C(C)CC)nn3)CC2)n1 (some centres undefined)	-16.5	0.9	-18.0	-10.9	76.0*	-2.9	-15.7	MPTP abs DR=2.42*;MPTP counter DR=>80
CCOc1ccc(NC(=S)NNc2ccnc3cc(Cl)ccc23)cc1	18.4	4.3	2.2	.	80.8*	-12.1	63.1*
O=C(CCN1CCN(Cc2ccccc2)CC1)Nc1ccc(OCc2ccccc2)cc1	19.5	-1.1	7.8	33.6	85.6*	3.7	17.0	MPTP abs DR=7.34*;MPTP counter DR=13.1*
SMILES	Mdm2 MdmX PPI	GRIN3A LBD mod	Beta cell apopt	CSC inhib	MPTP inh	SKKanGAS inh	Rh123 counter	others
Cc1ccc(S(=O)(=O)Nc2ccccc2CNc2ccc(Br)cn2)cc1	26.6	13.5*	-5.3	20.1	67.6*	7.0	70.5*
Cc1cc(C)cc(NC(=O)Nc2ccc3c(c2)CCC3)c1	35.1	11.5*	6.4	32.0	53.3*	-2.4	94.5*
Cc1cc2c(NC(=O)Nc3ccc(C(C)(C)C)cc3)cccc2nn1	34.1	3.7	5.5	-14.7	85.3*	-13.5	81.2*
O=S(=O)(Nc1nc2ccccc2s1)c1cnc(Cl)c(Br)c1	26.6	6.3	3.7	34.3	89.7*	27.4	85.5*
CCOc1ccccc1NC(=S)Nn1cnnc1	19.1	0.6	3.0	-6.9	-0.1	-3.5	.
O=C(CSc1nc2nc(-c3cccs3)cc(C(F)(F)F)c2c(=O)[nH]1)C(F)(F)F	38.3	-4.0	1.6	-8.6	1.9	26.1	.
CC(=O)N1C[C@@H](CO)[C@@H](N(C)C(=O)C(C)(C)C)C[C@H]1c1ccccc1	.	.	.	.	-1.4	.	.
CN1CCN(C2Cc3ccccc3Sc3ccc(Cl)cc32)CC1 (centres undefined)	48.0	3.1	9.3	22.0	87.3*	.	-7.0	MPTP abs DR=6.83*;MPTP counter DR=44.8*
O=C(NCCNC(=O)c1ccc(Cl)cc1Cl)c1ccco1	4.9	-1.7	-10.1	.	-0.3	7.8	.
Cc1ccc([C@@H]2[C@@H]3C(=O)N(C)C(=O)[C@@H]3[C@]3(Cc4ccccc4)C(=O)N(CCO)CC(=O)N23)o1	12.5	2.1	-3.9	-4.9	-1.9	-4.5	.
O=C(Nc1ccc(S(=O)(=O)N2CCCCC2)cc1)C1CC(=O)N(c2ccc(Cl)cc2)C1 (centres undefined)	20.3	4.8	3.6	20.0	-0.7	-3.0	.
O=C(c1ccccc1)c1ccc(OCCOCCN2CCN(Cc3ccccc3)CC2)cc1	15.2	-1.9	0.0	24.4	83.5*	-4.5	10.4	MPTP abs DR=18.2*;MPTP counter DR=27.2*
O=C(C[C@@H]1C/C=C\C[C@H](NC(=O)OCC2c3ccccc3-c3ccccc32)C(=O)O[C@H](c2ccccc2)CNC1=O)NCCO	-6.1	-0.6	8.4	2.3	-0.3	.	.
CC(C)Oc1ccc(OCCSc2nc3ccccc3n2CC(=O)O)cc1	6.0	-1.6	6.5	-8.8	0.6	8.5	.
Cc1ccc(SC/C(O)=C(\C#N)c2nc3ccccc3s2)cc1	26.1	4.9	-9.7	36.7	94.4*	76.6*	90.7*
COc1cc(CN2C[C@@H](CO)O[C@@H](n3cnc4c(NCc5ccco5)ncnc43)C2)cc(OC)c1OC	.	.	.	.	-0.9	.	.
Cc1nn(C)c(Cl)c1NC(=O)OCc1ccc(Cl)cc1Cl	27.7	-2.8	38.4	-8.5	86.7*	-1.1	91.8*
